# Measurements published in the supplement of paper PMC9801561.
# ± gives the standard deviation of the averaged measurements.
# Assays:
# [1] = system: Escherichia coli Nissle 1917; test: area under OmniLog respiration curve over 48 h (OmniLog units x h); higher = more growth / nutrient utilisation; extreme values may be limits of the assay; details: incubation: 48 h, 37 °C
# [2] = system: Escherichia coli Nissle 1917; test: DuctApe activity index of respiration/growth curve (0 no growth to 9 maximum) (index 0-9); higher = more growth / nutrient utilisation, active = 3 or more; extreme values may be limits of the assay; details: incubation: 48 h, 37 °C
# [3] = nutrient role: C-Source, carbohydrate
# [4] = nutrient role: C-Source, carboxylic acid
# [5] = nutrient role: N-Source, inorganic
# 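Throughout, for DuctApe activity index of respiration/growth curve (0 no growth to 9 maximum): biolog PM4 phosphorus and sulfur plates, tetrazolium violet dye reduction read in the OmniLog every 15 min, kinetic curves scored by DuctApe, each plate run in triplicate.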
structure (smiles),measurement,setting,value
N#C[C@H](O[C@@H]1O[C@H](CO[C@@H]2O[C@H](CO)[C@@H](O)[C@H](O)[C@H]2O)[C@@H](O)[C@H](O)[C@H]1O)c1ccccc1 [Amygdalin],area under OmniLog respiration curve,[1]; [3],4.97 ± 0.43
same,DuctApe activity index,[2]; [3],0 (inactive)
O=C(O)CC(Br)C(=O)O (stereo not drawn) [Bromosuccinic acid],area under OmniLog respiration curve,[1]; [4],7400 ± 380
same,DuctApe activity index,[2]; [4],8 (active)
O=C(O)CCCO [g-Hydroxybutyric acid],area under OmniLog respiration curve,[1]; [4],5800 ± 210
same,DuctApe activity index,[2]; [4],7 (active)
O=[N+]([O-])O [Nitrate],area under OmniLog respiration curve,[1]; [5],4.72
same,DuctApe activity index,[2]; [5],0 (inactive)
